# Source: PubChem
# A selection: hits, their analogues and other compounds. The true share with any hit is near 9%.
# HPGD block: qHTS Assay for Inhibitors of HPGD (15-Hydroxyprostaglandin Dehydrogenase); 15-hydroxyprostaglandin dehydrogenase [NAD(+)] (Homo sapiens), P15428; purified HPGD, NADH fluorescence kinetic, PGE2 substrate; Potency, µM, for the others: top-dose activity change, negative = inhibition, hits mostly inhibitors; hit rate 4.3% among 150,000; AID 894, 2007; further: potency means the concentration at half of the fitted maximal effect
#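 20 nM HPGD preincubated 15 min at room temperature with compound in 50 mM Tris-HCl pH 8, 0.01% Tween 20. Started with 1 mM NAD+ and 30 uM prostaglandin E2; NADH fluorescence (360/450 nm) read 5 times over 30-s intervals, last minus first.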
# ALDH1A1 block: qHTS Assay for Inhibitors of Aldehyde Dehydrogenase 1 (ALDH1A1). Aldehyde dehydrogenase 1A1 (Homo sapiens), P00352. Purified ALDH1A1, NADH fluorescence, propionaldehyde substrate. Potency, µM (top dose mostly 75.3 µM), inactives show at the top dose activity, negative = inhibition, most hits filed as inhibitors. hit rate 7.3% among 220,000. AID 1030, 2008;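 further: potency means the concentration at half of the fitted maximal effect; plate controls were no enzyme wells and a reference inhibitor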
# Target sequence (P00352 whole entry, looked up): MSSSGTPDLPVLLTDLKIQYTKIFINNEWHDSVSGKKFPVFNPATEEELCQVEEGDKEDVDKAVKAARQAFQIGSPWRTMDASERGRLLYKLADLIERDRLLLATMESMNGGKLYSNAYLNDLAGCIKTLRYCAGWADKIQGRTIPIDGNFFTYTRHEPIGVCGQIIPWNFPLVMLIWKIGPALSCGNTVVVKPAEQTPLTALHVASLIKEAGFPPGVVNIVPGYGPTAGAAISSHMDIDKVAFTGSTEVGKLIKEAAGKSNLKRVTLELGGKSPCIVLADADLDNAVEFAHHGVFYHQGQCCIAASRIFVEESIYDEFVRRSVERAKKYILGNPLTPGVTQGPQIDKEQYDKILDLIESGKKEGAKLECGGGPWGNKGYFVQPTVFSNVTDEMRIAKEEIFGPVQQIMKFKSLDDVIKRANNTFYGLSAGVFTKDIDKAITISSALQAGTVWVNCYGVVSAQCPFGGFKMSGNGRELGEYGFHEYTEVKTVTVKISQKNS
# IMPase inh: qHTS Assay for Identifying the Cell-Membrane Permeable IMPase Inhibitors; CHO-M1 cells, IP1 accumulation, HTRF TR-FRET ratio; inhibition (IP1 accumulation), % at 46.1 µM; 120,000 tested, under 10 active; AID 901, 2007; active means well fitted curve in the direction sought with a large enough effect in the signal ratio, not every such curve was filed as active; inconclusive means small, poorly fitted or top-dose-only effect, or a change in a side signal; inactive means no such curve, though single readings can be large or run the other way; the % refers to the signal ratio;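 further: cells stimulated with carbachol in lithium chloride buffer; plate controls were DMSO basal wells for no effect and reference inhibitor wells for full effect; higher means more IMPase inhibition seen as more IP1 and lower FRET ratio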
#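 Carbachol-driven Gq signalling in CHO-M1 cells (2000/well) generates IP1. Compounds that block IMPase raise IP1 and so reduce the FRET signal from Eu-anti-IP1 and d2-IP1 after a 10 min room-temperature lysis.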
# * = called active by the depositor; ? = inconclusive; nt = no result shown; [ ] = dose if it differs, or a comment. Unless noted, the call rests on the fitted dose curve; in most records, active means well fitted inhibition curve with a large enough effect (not every such curve was filed as active); inconclusive means small, poorly fitted or top-dose-only effect, or another doubt; inactive means no such curve, though single readings can be large or run the other way. Unless noted, on the % scale 0 is the no-effect control and ±100 the full control effect.
SMILES,HPGD block,ALDH1A1 block,IMPase inh
O=C(C1CCC(CNS(=O)(=O)c2cccc3cccnc23)CC1)N1CCc2ccccc21 (stereo unspecified),?,1.3µM*,16
CCCNC(=O)NC(=O)CSc1nncs1,nt,-8%,nt
CN(C)S(=O)(=O)c1cccc(C(=O)Nc2cc(Cl)ccc2O)c1,-16%,?,-2
COCC(C)NC(C(=O)Nc1ccc(C)c(Cl)c1)c1ccccc1 (stereo unspecified),-11%,?,3
O=C(Nc1ccc(C(=O)N2CCCCC2)cc1)C1CCCCC1,2µM*,?,6
Cc1c(Cl)cnc(NC(=O)COC(=O)C(NC(=O)c2ccco2)C(C)C)c1Cl (stereo unspecified),-8%,11µM*,-15
C=CCNc1nc(Cl)nc(Nc2ccc([N+](=O)[O-])cc2)n1,nt,2%,nt
Cc1ccc(N/C=C/C(=O)c2sc(-c3ccccc3)nc2C)cc1,-2%,11µM*,?
O=C1NC(Cc2c[nH]c3ccccc23)C(=O)N1Cc1ccc(CN2C(=O)NC(Cc3c[nH]c4ccccc34)C2=O)cc1 (stereo unspecified),nt,-3%,nt
O=C(COc1c(Br)cc(Br)c2cccnc12)Nc1ccccc1F,nt,-6%,nt
CCOc1ccc(NC(=O)CC2SC(=O)N(c3ccccc3)C2=O)cc1 (stereo unspecified),nt,7.9µM*,nt
CCOc1ccc(S(=O)(=O)NC(Cc2cnc[nH]2)C(=O)O)cc1 (stereo unspecified),nt,2%,nt
COc1cccc(C2NC(=S)NC3=C2CCc2ccccc23)c1 (stereo unspecified),nt,0.22µM*,-2
CCOc1ccccc1NC(=O)CC1SC(=N)N(c2ccccc2)C1=O (stereo unspecified),nt,3%,nt
COc1ccc(-c2cc(C(F)(F)F)nc(SCCC(=O)Nc3ccc(F)cc3F)n2)cc1,nt,nt,10
COC(=O)C(C)(C(=O)OC)c1ccc(C(F)(F)F)cc1[N+](=O)[O-],nt,13%,nt
NNC(=O)CNC(=O)C12CC3CC(CC(C3)C1)C2,nt,0%,nt
O=S(=O)(NCCOCCNS(=O)(=O)c1ccccc1)c1ccccc1,-2%,25µM*,-2
COc1ccc(NC(=O)COC(=O)C2CC3C=CC2C3)cc1 (stereo unspecified),nt,-10%,nt
C=CC[C@](C)(O)c1ccccc1,-2%,1%,nt
Cn1c(=O)c2c(nc(SCCCC#N)n2Cc2ccccc2F)n(C)c1=O,-7%,2.8µM*,0
O=C1N(Cc2cccnc2)C[C@@H]2C[C@@H](c3ccc4nsnc4c3)N3CCC[C@@]123,nt,-5%,nt
N#C/C(=C/c1ccc(N2CCOCC2)c([N+](=O)[O-])c1)C(N)=O,-9%,0%,0
COc1ccc(-n2c3c(c(=O)[nH]c2=O)C(NC(=O)c2ccccc2Cl)(C(F)(F)F)C(=O)N3)cc1 (stereo unspecified),nt,nt,-5
C=CCn1c(COc2ccc(Cl)cc2)nnc1SCC(=O)c1c(N)n(C)c(=O)n(C)c1=O,nt,19%,nt
SMILES,HPGD block,ALDH1A1 block,IMPase inh
COc1cccc([C@@H]2Oc3ccc(OC)cc3C[C@H]2OC(=O)N[C@H]2CCCc3ccccc32)c1,-7%,?,nt
CC(=O)c1cccc(NC(=S)Nc2ccn(Cc3cccc4ccccc34)n2)c1,nt,0.79µM*,nt
CN1C(=O)SC(Nc2cccc3ccccc23)C1=O (stereo unspecified),-21%,28µM*,3
O=C(O)CSC1CC(=O)N(c2ccc(Cl)c(Cl)c2)C1=O (stereo unspecified),-14%,3.2µM*,-3
Cc1ccccc1C(C(=O)NC1CCCCC1)N(C(=O)c1ccccn1)c1cccnc1 (stereo unspecified),nt,7%,nt
O=C(CN(CC1CCCO1)S(=O)(=O)c1ccc(S(=O)(=O)NCC2CCCO2)cc1)Nc1ccccc1 (stereo unspecified),3%,-4%,6
CSc1ccccc1NC(=O)COc1ccc(S(=O)(=O)N2CCCC2)cc1,1%,-8%,4
Cc1cccc(C)c1,-3%,15%,nt
CN(Cc1cc2ccccc2[nH]c1=O)S(C)(=O)=O,-14%,5%,-6
CS(=O)(=O)N(CC(=O)NCc1ccco1)c1ccc(OCc2ccccc2)cc1,nt,19µM*,nt
CCc1cc(=O)oc2cc(C)cc(O)c12,28µM*,4.5µM*,?
Cc1ccc(NC(=S)/C(=C(\[O-])c2ccc(F)cc2)[n+]2ccccc2)cc1,nt,10µM*,nt
Cc1cc(C)c(OCCCCN(C)C)c(Br)c1,nt,22µM*,nt
COc1ccc(NC(=O)Cn2nnc(-c3ccccc3NC(=O)C3CC3)n2)cc1,nt,0%,17
CC(C)Cn1nnnc1S(=O)(=O)CC#N,-9%,-4%,nt
COc1ccccc1N/C=C(\C#N)c1nc2ccccc2[nH]1,nt,-11%,nt
O=C(CN1CCc2ccccc2C1)c1cccs1,-22%,7.9µM*,-1
Cc1cc(C)c2nc(N3CCC(C(=O)N4CCN(C(=O)c5ccco5)CC4)CC3)sc2c1,-14%,13µM*,4
CCc1ccc(C(=O)COC(=O)c2n[nH]c3ccccc23)cc1,nt,5%,nt
Cc1cc(OCC(=O)N2CCc3ccccc3C2)c2c(-c3ccccc3)cc(=O)oc2c1,-18%,14µM*,5
COc1ccc(Cc2nnc(NC(=O)CSc3ccc(Cl)cc3)s2)cc1OC,-1%,14%,4
S=C(Nc1ccc2c(c1)OCO2)Nc1ccc2c(c1)OCO2,-29%,?,nt
Cc1ccc(S(=O)(=O)c2nc(-c3cccc(Br)c3)oc2N2CCCCCC2)cc1,nt,nt,4
CCOc1cccc(/C=C2/NC(=O)N(CC(=O)Nc3cccc(C)c3)C2=O)c1O,nt,0%,nt
Cc1ccc(CN2CCN(Cc3cnc(N4CCOCC4)s3)CC2CCO)o1 (stereo unspecified),nt,-13%,nt
SMILES,HPGD block,ALDH1A1 block,IMPase inh
Cc1sc2nc(SCC(N)=O)n(-c3ccccc3)c(=O)c2c1C,nt,18µM*,nt
COc1ccc(/C=C/C(=O)c2ccoc2)cc1,?,?,6
Cc1cc(C(F)(F)F)nn1Cc1n[nH]c(=S)n1-c1cccc(Cl)c1,-26%,-12%,-9
CCc1ccc2c(c1)[C@H]1OCC[C@H]1[C@@H](c1cccs1)N2,-20%,-2%,nt
O=C(CSc1nnnn1Cc1ccccc1)Nc1ccc2c(c1)OCCO2,-14%,8.9µM*,2[9.22 µM]
CCOc1ncccc1C(=O)N1CCCSC1=Nc1ccc(C(C)=O)cc1,nt,-14%,nt
COc1ccc(N(C(=O)c2cccc(C)c2)S(=O)(=O)c2ccc(C)cc2)cc1,nt,nt,2
O=C(NCc1ccco1)C1(c2ccc(Br)cc2)CCCC1,-16%,0.18µM*,0
O=C(O)/C=C/C(=O)NCCNc1ncc(C(F)(F)F)cc1Cl,nt,28µM*,nt
